Screening data deposited in PubChem by National Center for Advancing Translational Sciences (NCATS).
DT40 TDP1 CPT: qHTS for Inhibitors of human tyrosyl-DNA phosphodiesterase 1 (TDP1): qHTS in cells in presence of CPT | hit rate 12% among 420,000 | AID 686979, 2013 | Potency, µM (titrated, usually from 46.2 µM), most hits filed as inhibitors | chicken DT40 Tdp1-/-;hTDP1 cells + 20 nM CPT, ATP luminescence, 48 h; note: nearly all actives have a fitted effect of over 55% in size
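Chicken DT40 Tdp1-/- cells complemented with human TDP1, 400 cells/well, exposed to compounds plus 20 nM camptothecin for at least 48 h at 37 C; viability read as ATP content by CellTiter-Glo luminescence.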
HT1080 IDH1KD tx: qHTS for induction of synthetic lethality in tumor cells producing 2HG: qHTS for the HT-1080-IDH1KD cell line | HT-1080 IDH1 knockdown viability, ATP luminescence, 48 h | Potency, µM (series often up to 46.1 µM), actives largely listed as cytotoxic | hit rate 2% among 360,000
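Cytotoxicity counter-line: IDH1KD HT-1080, 48 h, CellTiter-Glo. Curves classed by r2, magnitude and activity.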
DT40 TDP1 no CPT: qHTS for Inhibitors of human tyrosyl-DNA phosphodiesterase 1 (TDP1): qHTS in cells in absence of CPT | DT40 Tdp1-/- hTDP1 cells, no CPT, ATP luminescence, 48 h | Potency, µM (series often up to 46.2 µM), usual class: inhibitors | hit rate 15% among 420,000; note: nearly all actives have a fitted effect of over 55% in size
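Compound effects on proliferation are scored in DT40 Tdp1-/-;hTDP1 cells in the absence of CPT. ATP levels (CellTiter-Glo luminescence) are recorded after a ≥48 hr, 37 °C incubation.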
HT1080NT lethal: qHTS for induction of synthetic lethality in tumor cells producing 2HG: qHTS for the HT-1080-NT fibrosarcoma cell line; HT-1080-NT fibrosarcoma viability, CellTiter-Glo ATP luminescence, 48 h; Potency, µM (series often up to 46.1 µM), most hits filed as cytotoxic; hit rate 1.6% among 360,000;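 note: NT is the 2HG producing partner of a matched IDH1 knockdown line; nearly all actives have a fitted effect of over 55% in size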
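HT-1080-NT fibrosarcoma cells (2HG-overproducing), 750 cells/well in RPMI with 5% FBS, dosed after 2 h and incubated 48 h at 37C. CellTiter-Glo luminescence normalized to DMSO and no-cell wells; concentration-response curves fitted and classed.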
IL-1B inflam inh: qHTS for Inhibitors of Inflammasome Signaling: IL-1-beta AlphaLISA Primary Screen | hit rate 4.7% among 360,000 | activity change, % at 57.5 µM | THP-1 LPS/ATP IL-1B secretion, AlphaLISA, 16 h; active compounds read low; in the data active = activity change below about -50%; inconclusive = mostly about -30% to -49%
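THP-1 cells pretreated 1 hr with compounds (up to 57.5 uM final), then stimulated with LPS (250 ng/mL final) plus ATP (1.25 mM final); secreted IL-1B measured by AlphaLISA after 16 hr, decreased signal indicating inhibition.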
Numbers stand for hits; . = inactive; ? = inconclusive; / = not tested or not shown; [ ] = remark or other dose. Compounds with a hit are over-represented: about 19% of the library has one in this group of screens. Unless noted, calls come from the whole dose curve; as a rule, active = well fitted curve in the direction sought with a large enough effect; inconclusive = small, poorly fitted or top-dose-only effect, or another doubt; inactive = no such curve, though single readings can be large; an effect the other way counts as inactive or inconclusive.

SMILES	DT40 TDP1 CPT	HT1080 IDH1KD tx	DT40 TDP1 no CPT	HT1080NT lethal	IL-1B inflam inh
CC(C)c1ccc(NC(=O)N2CCC(c3nc4ccccc4o3)CC2)cc1	21µM	.	18µM	.	.
COc1cccc(C(=O)Nc2nnc(-c3cccs3)s2)c1	.	.	.	.	.
O=C(NC(=S)NNC(=O)c1cnccn1)c1ccc(F)cc1	3.26µM	?	5.17µM	?	.
O=C(CNC(=O)c1ccccc1C(F)(F)F)N/N=C/c1cccs1	.	.	.	.	.
COc1ccc(CN(C)C(=O)c2cc(-c3ccccc3)nc3ccc(C)cc23)c(OC)c1	5.8µM	?	5.8µM	?	?
COc1cc(NC(=O)C2(C)CCN2C(=O)C(C)C)cc(OC)c1OC (centres undefined)	.	?	.	.	.
CCc1cc(C(=O)NCC2Cc3cccc(-c4ccc(C(=O)OC)cn4)c3O2)no1 (centres undefined)	.	/	.	/	/
CC(C)(C)NC(=O)CN(C(=O)CCC(=O)Nc1nccs1)c1ccccc1F	.	.	.	.	.
CC1(C(=O)NS(=O)(=O)C2CC2)CCCN(C(=O)COCc2ccccc2)C1 (centres undefined)	6.51µM	?	2.31µM	.	.
COc1ccc(CCNS(=O)(=O)c2ccc3c(c2)CC(C)N3C(C)=O)cc1OC (centres undefined)	.	.	?	.	.
Cn1nccc1-c1coc2c(C(=O)NCC3CCOCC3)cccc12	?	.	23µM	.	.
C(=N\Nc1nncc2ccccc12)/c1ccccc1	.	.	.	.	.
Cc1ccc(C)c(S(=O)(=O)Nc2ccc(C(=O)NCCCN(C)C)cc2)c1	.	.	?	.	.
O=C1C2CC(O)CN2C(=O)N1c1ccccc1 (centres undefined)	.	.	.	.	.
O=C(O)C1C(c2ccccc2)=C1c1ccc(Br)cc1 (centres undefined)	.	.	.	.	.
COCCN(C(=O)CSc1nnc(-c2ccco2)n1C)c1c(N)n(CC(C)C)c(=O)[nH]c1=O	.	.	.	.	.
CCOCCn1c(CN(C)Cc2ccccc2)nc2c1c(=O)n(C)c(=O)n2C	?	.	23µM	.	.
COC(=O)N1C(=O)[C@](c2ccccc2)(C2CCCCC2)N1C(=O)OC	?	.	.	.	-75
COc1cc(CCC(=O)N2CCN(c3ccccc3)CC2)cc(OC)c1OC	.	.	?	.	.
CCOc1ccccc1-n1c(SCC(=O)NC(C)CC)nnc1-c1ccoc1C (centres undefined)	?	.	?	.	.
CCCC(=O)Nc1ccc(Cl)c(NC(=O)c2cccnc2Cl)c1	.	.	.	.	.
Cc1ccc2cccnc2c1N	.	.	.	.	.
Cc1cccc(C(=O)Nc2ccc(S(=O)(=O)N3CCC(c4nc5ccccc5s4)CC3)cc2)c1	.	/	?	/	/
CC(OC(=O)c1cc(-c2cccnc2)nc2ccccc12)C(=O)Nc1ccc2ccccc2c1 (centres undefined)	?	.	18µM	.	.
COc1ccccc1C1=CC(=O)C[C@H](c2ccc(Cl)cc2)C1	15µM	?	?	?	-54
SMILES	DT40 TDP1 CPT	HT1080 IDH1KD tx	DT40 TDP1 no CPT	HT1080NT lethal	IL-1B inflam inh
CCOc1ccc(NC(=O)COC(=O)c2ccccc2OCC(=O)N(C)C)cc1	.	/	.	/	/
CC(C)(C)S(=O)N1Cc2cc(CO)ccc2[C@@H]1CCO (some centres undefined)	.	.	.	.	.
CCCn1c(CN2CCN(C(=O)OCC)CC2)nc2cc([N+](=O)[O-])ccc21	.	.	?	.	.
CCOC(=O)N1CCC(NC(=O)c2cnn(-c3cccc(C)c3)c2-n2cccc2)CC1	16µM	/	18µM	/	/
c1ccc2c(c1)oc1c(NCC3CCCO3)ncnc12 (centres undefined)	?	.	18µM	.	.
CC(=O)N1c2ccccc2C(C)=CC1(C)C	.	.	.	.	.
CCOc1ccc(CCNC(=O)c2cnc(C)cn2)cc1OCC	.	.	.	.	.
